# Test results: PubChem BioAssay AID504466 (National Center for Advancing Translational Sciences (NCATS), 2011)
# About 4,200 (1.3%) of roughly 330,000 compounds were called active. A call without a number means that no potency is given here. Roughly 6% stayed inconclusive and do not appear here. Calls come from the whole dose curve; as a rule, active = well fitted activation curve with a large enough effect; inconclusive = small, poorly fitted or top-dose-only effect; inactive = no such curve, though single readings can be large or run the other way. Many of the other results were omitted from the sample, so actives are more common in it than they were.
# Assay: qHTS screen for small molecules that induce genotoxicity in human embryonic kidney (HEK293T) cells expressing luciferase-tagged ELG1; note: nearly all actives have a fitted effect of over 60% in size
# Conditions: HEK293T ELG1-luciferase reporter, luminescence, 16 h; series mostly up to 46 µM
# How it was run: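 Step 1: seed 2,000 HEK293T ELG1-luciferase cells per well. Step 2: add compound or DMSO, incubate 16 hr at 37 °C. Step 3: ONE-Glo, 30 min at room temperature, read luminescence.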
# Potency is the fitted concentration of half-maximal effect.
SMILES,Potency,"activity change, positive = activation"
COc1cc(/C=C/C(=O)Nc2ccc(OC)c(S(=O)(=O)N3CCOCC3)c2)ccc1OCC#N,inactive,–
CS(=O)(=O)N1CCc2nc(-c3ccccc3)sc2C1,9.2 µM (active),–
O=C(COC(=O)c1ccccc1C(=O)c1ccccc1)c1ccco1,inactive,–
Cc1cc(C(=O)CSc2nc(N)cc(=O)[nH]2)c(C)n1-c1cccc(F)c1,inactive,–
O=C(c1cnccn1)N1CCN(S(=O)(=O)c2cccc(Cl)c2)CC1,inactive,–
CC1Sc2ccc(C(=O)NCc3ccccc3Cl)cc2NC1=O (stereo not drawn),inactive,–
COc1ccc(-c2noc(CNC(=O)C(C)Oc3ccccc3)n2)cc1 (stereo not drawn),inactive,–
Cc1cc(C(=O)NCCc2ccc(Cl)cc2)c(C)o1,18.3 µM (active),–
Cc1ccc(-c2csc(NC3OC(=O)c4ccccc43)n2)cc1 (stereo not drawn),inactive,–
C=CCNC(=O)c1csc(-c2ccccc2)n1,inactive,–
COc1ccc2sc(-c3ccc(S(C)(=O)=O)cc3)c(C#Cc3cncn3C)c2c1,inactive,–
CC(=O)N(O)CCCCCNC(=O)CCC(=O)N(O)CCCCCNC(=O)CCC(=O)N(O)CCCCCNC(=O)CCC(=O)O,inactive,–
N#Cc1ccc(C2N=C(c3ccccc3)NO2)cc1 (stereo not drawn),5.17 µM (active),–
COc1ccc(/C=N/Nc2nc3ccccc3o2)cc1OC,2.59 µM (active),–
CCOc1cccc(C(=O)Nc2nnc(-c3cccs3)s2)c1,1.16 µM (active),–
CC1CCCCC1NC(=O)Cn1cnc2c1c(=O)n(C)c(=O)n2C (stereo not drawn),inactive,–
CC(C)NC(=O)Nc1cccc2c1O[C@H](CN(C)S(=O)(=O)c1cccs1)[C@@H](C)CN([C@H](C)CO)C2=O,inactive,–
Cc1cc(=O)oc2cc(OCC3CC(c4ccccc4Cl)=NO3)ccc12 (stereo not drawn),7.94 µM (active),–
Nc1ccc(S(=O)(=O)Nc2nccc(/C=C/c3ccc(Br)s3)n2)cc1,inactive,–
O=C(NC1CCCC1)c1cc(-c2ccccc2)on1,9.2 µM (active),–
COc1ccc(N=Cc2c(O)[nH]c3ccccc23)cc1OC,14.6 µM (active),–
CN(C)C(=O)CCc1ccc2c3c([nH]c2c1)[C@]1(CCc2ccccc2)[C@@H](C(=O)N2CCCCC2)C[C@H](CC(=O)NCCC2=CCCCC2)C(=O)N1CC3,inactive,–
CC(OC(=O)/C=C/c1ccccc1)C(=O)Nc1ccc(C(N)=O)cc1 (stereo not drawn),inactive,–
CCCCOc1ccc(C(=O)NCC(=O)OCC(=O)c2c(N)n(C)c(=O)n(C)c2=O)cc1,inactive,–
O=C(CSCc1ccc(Cl)cc1)N1CCCCC1,8.91 µM (active),–
CCC1(CC)NC(=O)N(Cc2nc3ccccc3s2)C1=O,inactive,–

SMILES,Potency,"activity change, positive = activation"
O=C(Nc1ccc2oc(-c3ccc4ccccc4c3)nc2c1)c1cccs1,2.91 µM (active),–
COc1ccccc1NC(=O)COC(=O)CNC(=O)C1CCCCC1,inactive,–
CC(=O)Nc1ccc(-c2nc3ccccc3o2)cc1,3.26 µM (active),–
COc1ccc(OCC(=O)Nc2nnc(-c3ccco3)s2)cc1,inactive,–
O=C(Nc1cccc(S(=O)(=O)N2CCCC2)c1)c1cncc(Br)c1,inactive,–
Cc1ccc(/C=N/NC(=O)c2cc3ccccc3cc2O)o1,inactive,–
O=C1c2ccccc2[C@@H]2C[C@@H](O)[C@H](Nc3ccccc3Cl)CCN12,inactive,–
Cc1cccc(-c2noc(CCC(=O)NC3CCCC3)n2)c1,inactive,–
O=C(OCCN1C(=O)c2ccccc2C1=O)[C@@H]1CC(O)CN1S(=O)(=O)c1ccccc1[N+](=O)[O-] (stereo partly drawn),inactive,–
COC(=O)C1CCN(C(=O)COC(=O)c2cc(S(=O)(=O)N3CCOCC3)ccc2C)CC1,inactive,–
C=CCC[C@@H](Cc1ccc(F)cc1)C(=O)O[C@H](CNC(=O)[C@H](CC=C)CC(=O)N(CCO)Cc1ccccc1)c1ccccc1,inactive,–
CCN(C(=O)COC(=O)CCC(=O)c1cccs1)C1CCCCC1,inactive,–
O=C(CNC(=O)c1ccc(F)cc1)c1ccccc1,8.2 µM (active),–
CC(C)n1cnc2c(NCc3ccccc3)cc(N[C@@H](CO)Cc3ccccc3)cc21,inactive,–
Cc1cc(Cl)c(S(=O)(=O)NCC2CCCO2)cc1OCC(N)=O (stereo not drawn),inactive,–
Cc1ccc(NC(=O)C2CCC(C(C)(C)C)CC2)cc1S(=O)(=O)N1CCOCC1 (stereo not drawn),inactive,–
CC[C@]1(C(=O)OC)[C@H]2C(=O)N(Cc3ccccc3)C(=O)[C@H]2[C@H]2CN=C(SCc3ccc(C#N)cc3)N21,inactive,–
COc1ccc(S(=O)(=O)N2CCN(CC(=O)N3CCOCC3)CC2)cc1OC,inactive,–
O=C(COC(=O)COc1cccc(F)c1)NCC1CCCCC1,inactive,–
COc1ccc(-c2noc(-c3ccc(C)cc3)n2)cc1,3.66 µM (active),–
Cn1c(SCC(=O)c2ccccc2)ncc(C(=O)Nc2ccc(F)cc2)c1=O,inactive,–
Cn1nnnc1SCC(=O)Nc1cccc(S(=O)(=O)N2CCCCC2)c1,inactive,–
CN(c1ccc(C(=O)N2CCc3ccccc3C2)cc1)S(C)(=O)=O,inactive,–
COc1ccc(CNC(=O)CNC(=O)c2sc3ccccc3c2Cl)cc1OC,inactive,–
N#Cc1ccccc1NC(=O)c1cccc(COc2ccc(Cl)cc2Cl)c1,0.461 µM (active),–
Cc1noc(C)c1S(=O)(=O)N(C)C[C@H]1Oc2c(NC(=O)Nc3ccc4c(c3)OCO4)cccc2C(=O)N([C@H](C)CO)C[C@@H]1C,inactive,–

SMILES,Potency,"activity change, positive = activation"
CCCc1cc(=O)oc2c(C)c(OCC(=O)NCc3ccccn3)ccc12,–,0.193% [at 9.26 µM] (inactive)
CC1CC(=NNC(=O)C2COc3ccccc3O2)CC(C)(C)C1 (stereo not drawn),inactive,–
COc1ccc(-c2csc3nc(-c4ccccc4F)oc(=O)c23)cc1OC,inactive,–
Cc1ccccc1CC1(CO)CCCN(C(=O)c2cc(-c3ccccc3)no2)C1 (stereo not drawn),inactive,–
COc1ccc(-c2cc(C(=O)N3CCN(c4ccc(F)cc4)CC3)no2)cc1,inactive,–
COc1cc(OC)cc(-c2sc3ccc(OC)cc3c2-c2ccc3cc[nH]c3c2)c1,inactive,–
COc1ccc(C(=O)NCc2nnc(SCCOc3ccccc3)n2C)cc1,inactive,–
Nc1ncnc2c1ncn2[C@@H]1O[C@H](CNS(=O)(=O)c2ccc(-c3ccno3)s2)[C@@H](O)[C@H]1O,inactive,–
CCN(CC)c1ccc(/C=N/NC(=O)CNC(=O)c2cccs2)cc1,inactive,–
O=C(Nc1ccccc1)c1ccco1,inactive,–
COc1ccc(CNC(=O)COc2ccccc2C(=O)c2cnn(-c3ccccc3)c2)cc1OC,inactive,–
CCS(=O)(=O)n1nc(-c2ccccc2)nc1SCc1ccccc1,10.3 µM (active),–
O=C1C=CN2CCCC2CC1 (stereo not drawn),inactive,–
O=C(c1ccc(S(=O)(=O)NCc2ccco2)cc1)N1CCN(c2ccccc2)CC1,inactive,–
CSCC[C@H](NC(=O)OC(C)(C)C)C(=O)N/N=C/c1cc2ccc(C)cc2nc1Cl,inactive,–
O=C(c1ccc(F)cc1)n1cc(C(=S)N2CCOCC2)c2ccccc21,inactive,–
O=C(COC(=O)c1ccccc1)Nc1ccccc1Sc1ccccc1,inactive,–
O=C(Nc1cccnc1)c1noc2c1CCCCC2,2.31 µM (active),–
O=C(N[C@H]1C/C=C\C(c2cccc(F)c2)N(Cc2ccccc2)C(=O)C1)OCC1c2ccccc2-c2ccccc21 (stereo partly drawn),inactive,–
Cc1ccc(CNC(=O)Cn2cnc3c(NCc4ccccc4)ncnc32)o1,inactive,–
O=C(Nc1cccc(S(=O)(=O)N2CCCCC2)c1)c1cncc(Br)c1,inactive,–
CCOC(=O)c1oc2ccccc2c1NC(=O)c1cccs1,inactive,–
COC(=O)c1oc2ccc(Br)cc2c1NC(C)=O,inactive,–
O=C(Nc1cccc(NC(=O)c2ccco2)c1)c1cnccn1,inactive,–
C#CCOCCOCCOCCNc1nc(N2CCN(C(=O)[C@H](CCCN=C(N)N)n3cc(C(N)[C@@H](C)CC)nn3)CC2)nc(N2CCN(C(=O)[C@H](CO)n3cc([C@@H](N)C(C)C)nn3)CC2)n1 (stereo partly drawn),inactive,–
CC(C)Cn1c(SCC(=O)Nc2ccc(Cl)cc2F)nc(O)cc1=O,inactive,–

SMILES,Potency,"activity change, positive = activation"
COc1ccc(CCNC(=O)COC(=O)c2cnc(Cl)c(Cl)c2)cc1,inactive,–
COc1ccc(NC(=O)N(C)C[C@H]2Oc3ccc(NC(=O)C4CC4)cc3C(=O)N([C@H](C)CO)C[C@@H]2C)cc1,inactive,–
COc1ccc2nc3n(c(=O)c2c1)-c1cc(C)ccc1C(=O)NC3Cc1ccc(O)cc1 (stereo not drawn),inactive,–
O=C(Cn1c(=S)nc2ccccn21)N1CCc2ccccc2C1,20.6 µM (active),–
O=C(COC(=O)c1cccc(Br)c1)Nc1cccc2c1C(=O)c1ccccc1C2=O,13 µM (active),–
O=C(COC(=O)c1cccnc1Cl)NC(=O)NC1CCCCC1,inactive,–
O=C1/C(=C/c2cccs2)CCc2ccccc21,8.2 µM (active),–
COc1cccc(NC(=O)COc2cccnc2[N+](=O)[O-])c1,inactive,–
CN(C)c1ccc(-c2nnc(-c3cccnc3)o2)cc1,10.3 µM (active),–
O=C(CN1C(=O)c2cccc3cccc1c23)Nc1ccccc1,inactive,–
CSc1ccccc1NC(=O)c1cc(C2CC2)on1,23.1 µM (active),–
C=CC[C@H](CC(=O)NCCO)C(=O)N[C@@H](COC(=O)[C@@H](CC=C)Cc1ccc(F)cc1)Cc1c[nH]c2ccccc12,inactive,–
COc1cc(OC)cc(C(=O)NNC(=O)Cc2cccs2)c1,inactive,–
CC[C@]12c3[nH]c4cc(CCC(=O)N(C)C)ccc4c3CCN1C(=O)[C@@H](CC(=O)NCc1ccco1)C[C@@H]2C(=O)N1CCN(C(=O)c2ccco2)CC1,inactive,–
COc1ccc(Nc2nnc(C)c3ccccc23)cc1,inactive,–
O=C(COc1ccc(Br)cc1F)NCC1(N2CCCCC2)CCCCC1,inactive,–
C=CC[C@@H](Cc1ccc(F)cc1)C(=O)OC[C@H]1CCCN1C(=O)[C@H](CC=C)CC(=O)N(CCO)Cc1ccccc1,inactive,–
C/C(=N\NC(=O)Cc1ccc(Br)cc1)c1cccnc1,inactive,–
Cc1ccsc1C(=O)NNC(=O)COc1ccc(Br)cc1,inactive,–
CCC(=O)N1CCCc2ccccc21,inactive,–
O=C(NOCc1ccccc1)c1cccc([N+](=O)[O-])c1,inactive,–
Cc1ccc(S(=O)(=O)Nc2ccc3c(c2)C(=O)N([C@H](C)CO)C[C@@H](C)[C@@H](CN(C)C(=O)Nc2cccc4ccccc24)O3)cc1,inactive,–
COc1ccc(-c2cc(=O)c3c(O)cc(O[C@@H]4O[C@H](CO[C@@H]5O[C@@H](C)[C@H](O)[C@@H](O)[C@H]5O)[C@@H](O)[C@H](O)[C@H]4O)cc3o2)cc1O,inactive,–
Cc1csc(NC(=O)c2ccc(-c3ccc(Cl)cc3Cl)o2)n1,inactive,–
O=C(CSc1nnc2n1CCCN2)c1ccccc1,inactive,–
